# Menin-MLL FL inh = displaces fluorescein MLL peptide from human menin. Fluorescence polarization, fluorescein-MLL peptide displacement from menin. FP activity change, % at 61.4 µM. 290,000 tested, under 10 active. AID 1766; active means well fitted curve in the direction sought with a large enough effect in the polarisation, not every such curve was filed as active; inconclusive means small, poorly fitted or top-dose-only effect, or effect the other way, or a change in a side signal; inactive means no such curve, though single readings can be large or run the other way; the % refers to the polarisation; further: % of control where 0% means no effect
# GAA inh = blocks human lysosomal alpha-glucosidase; P10253; purified human GAA, 4-MU-alpha-glucoside fluorescence; Potency, µM (series often up to 76.9 µM), without a hit: at the highest dose activity change, negative = inhibition, hits mostly inhibitors; 0.005% of 200,000 active;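 further: potency means the concentration at half of the fitted maximal effect; plate controls were uninhibited enzyme wells for no effect and no-enzyme background for full effect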
#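 Endpoint fluorogenic read: 20 min room-temperature reaction of 4 nM human alpha-glucosidase with 400 uM 4-methylumbelliferyl-alpha-D-pyranoside, pH 5.0, quenched with 1M NaOH/1M glycine pH 10. AC50 from Hill modeling.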
# Menin-MLL TR inh = menin-MLL binding inhibition, Texas Red mutant peptide; O00255; Menin + Texas Red MLL mutant peptide, fluorescence polarization; Potency, µM (doses to about 61.6 µM), inactives show at the top dose FP activity change, negative = inhibition, most hits filed as inhibitors; 0.23% of 270,000 active; AID 1768; active means well fitted inhibition curve with a large enough effect in the polarisation, with a control signal flat, not every such curve was filed as active; inconclusive means small, poorly fitted or top-dose-only effect, or effect the other way, or a change in a side signal; inactive means no such curve, though single readings can be large or run the other way; the % refers to the polarisation; further: potency means the concentration at half of the fitted maximal effect; % of control where 0% means no effect
# Target sequence (O00255 whole entry, looked up): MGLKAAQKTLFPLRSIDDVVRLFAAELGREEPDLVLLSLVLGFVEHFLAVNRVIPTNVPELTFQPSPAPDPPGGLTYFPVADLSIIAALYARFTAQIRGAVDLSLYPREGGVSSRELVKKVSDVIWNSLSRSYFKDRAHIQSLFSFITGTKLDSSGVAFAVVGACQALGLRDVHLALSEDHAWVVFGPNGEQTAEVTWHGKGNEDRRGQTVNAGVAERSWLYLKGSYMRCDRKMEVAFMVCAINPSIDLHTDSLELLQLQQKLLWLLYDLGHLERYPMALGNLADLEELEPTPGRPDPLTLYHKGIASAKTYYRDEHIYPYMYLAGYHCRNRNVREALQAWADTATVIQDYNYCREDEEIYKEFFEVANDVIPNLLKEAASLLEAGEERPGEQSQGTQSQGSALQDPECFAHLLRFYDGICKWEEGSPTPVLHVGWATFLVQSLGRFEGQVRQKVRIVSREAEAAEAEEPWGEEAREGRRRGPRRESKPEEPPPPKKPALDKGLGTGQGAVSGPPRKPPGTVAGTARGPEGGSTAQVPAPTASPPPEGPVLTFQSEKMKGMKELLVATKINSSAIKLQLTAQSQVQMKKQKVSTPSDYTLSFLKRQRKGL
# MLL CXXC-DNA inh = MLL CXXC-DNA interaction inhibition | MLL-CXXC / FITC-HOXA9 DNA fluorescence polarization | Potency, µM (titrated, usually from 115 µM), for the others: at the top dose activity change, negative = inhibition, hits mostly inhibitors | 0.037% of 290,000 active | Q03164; active means well fitted inhibition curve with a large enough effect in the polarisation, with a control signal flat, not every such curve was filed as active; inconclusive means small, poorly fitted or top-dose-only effect, or effect the other way, or a change in a side signal; inactive means no such curve, though single readings can be large or run the other way; the % refers to the polarisation; further: potency means the concentration at half of the fitted maximal effect
#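 Purified MLL-CXXC (added from a 7 uM solution) was preincubated 5 min at ambient with pinned compounds in 50 mM Tris-HCl pH 7.5, 50 mM NaCl, 1 mM DTT, 0.05% BSA. Fluorescein-labeled HOX-A9 DNA (50 nM solution) followed, 30 min, then polarization read.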
# GAA spleen mod = inhibits or activates alpha-glucosidase in human spleen homogenate; human spleen homogenate, 4-MU-alpha-glucoside fluorescence; 0.006% of 240,000 active; AID 2112; Potency, µM (series often up to 79.9 µM), for inactives: at the highest dose activity change, negative = inhibition, most hits filed as inhibitors;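 further: potency means the concentration at half of the fitted maximal effect; 0% = enzyme with vehicle and -100% = no enzyme basal signal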
#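 Compounds were titrated against alpha-glucosidase in spleen homogenate at pH 5.0, with 1 mM 4-methylumbelliferyl substrate for 40 min at 37 C. Reactions were quenched with pH 10 NaOH/glycine and fluorescence measured.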
# GAA glycogen = GAA glycogen-cleavage inhibition or activation. recombinant GAA, glycogen substrate, Amplex Red glucose oxidase fluorescence. Potency, µM (series often up to 76.4 µM), without a hit: top-dose activity change, negative = inhibition, hits mostly inhibitors. 0.38% of 300,000 active. AID 2100;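 further: potency means the concentration at half of the fitted maximal effect; 0% = full enzyme reaction and -100% = no-enzyme basal signal; the screen sought inhibitors and activators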
#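 Recombinant enzyme (4 nM final) with compounds titrated up to 77 uM and bovine liver glycogen (30 ug) in citrate pH 5.0, 0.01% Tween-20, 37 C 40 min. Released glucose detected by Amplex Red/glucose oxidase (Ex 573/Em 610); AC50 from Hill fits.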
# * marks the source's active call; other numbers are inactive results; ? = inconclusive; nt = not tested or not shown; [ ] = dose if it differs, or a comment. An excerpt weighted towards active compounds, which were near 0.45% of everything screened. Unless noted, the call rests on the fitted dose curve; in most records, active means well fitted curve in the direction sought with a large enough effect; inconclusive means small, poorly fitted or top-dose-only effect, or another doubt; inactive means no such curve, though single readings can be large; an effect the other way counts as inactive or inconclusive.
SMILES,Menin-MLL FL inh,GAA inh,Menin-MLL TR inh,MLL CXXC-DNA inh,GAA spleen mod,GAA glycogen
O=C(NCc1cccnc1)c1nn(-c2ccccc2F)nc1CO,nt,nt,nt,nt,nt,9.7%[76.3 µM]
COc1ccc(NCC(=O)Nc2ccc(Br)cc2F)c(OC)c1,-2.1,2.1%,nt,-9.0%,3.4%,39.8µM*
Cc1cc(C)c(NC(=O)Cn2c(=O)n(Cc3ccco3)c(=O)c3ccc(C(=O)NC4CCCC4)cc32)c(C)c1,nt,nt,nt,nt,nt,-3.1%[76.3 µM]
CC(CCc1ccccc1)NC(=O)CN1CCN(c2ccc(O)cc2)CC1 (stereo not given),3.8,?,-17.4%,35.0%,0.1%,4.43µM*
Cc1ccc(O)c(Sc2cc(C)ccc2O)c1,3.0,-9.6%,?,-0.7%,-3.9%,28.2µM*
CN(C)CCCN1C(=O)c2cccc3cccc(c23)C1=O,-0.3,nt,14.3%,-3.6%,nt,-0.7%[76.3 µM]
CCOc1ccc(Nc2oc(-c3ccco3)nc2C#N)cc1,3.4,-2.5%,2.9%,-0.6%,-6.6%,35.5µM*
CS(=O)(=O)Nc1cccc(-c2ccc3ncnc(N4CCOCC4)c3c2)c1,9.7,nt,-2.6%,nt,-8.8%,nt
Cc1nc(NCc2ccccc2)c2nc(-c3ccccc3)n(CC(C)(C)CN(C)C)c2n1,3.1,nt,0.2%,nt,0.4%,nt
COc1cc(/C=C2\Oc3cc(O)ccc3C2=O)ccc1O,?,nt,nt,?,-1.2%,?
O=C(c1cccc2cccc(O)c12)N1CCCCC1,2.0,5.3%,-7.4%,1.5%,1.7%,25.1µM*
O=C(Nc1nc2ccccc2s1)c1cccc(S(=O)(=O)N2CCc3ccccc32)c1,11.3,nt,nt,2.3%,1.0%,0.7%
O=C(O)[C@@H]1[C@@H]2C[C@H]3c4[nH]c5ccccc5c4CCN3C[C@@H]2CC[C@@H]1O,?,nt,-24.2%[24.8 µM],-2.5%[51.4 µM],-19.7%[29.1 µM],nt
Oc1ccccc1N=Cc1c(O)ccc2oc3c(c12)CCCC3,?,nt,nt,-3.4%,3.2%,5.62µM*
COCCN=c1scc(-c2ccco2)n1/N=C/c1ccc(O)c(O)c1O,15.3,-3.2%,?,-12.1%,-2.6%,2.4%
CN(C)C(/C=C/Nc1ccc(O)cc1)=C(C#N)C#N,2.9,-11.4%,3.8%,-3.2%,-2.2%,7.94µM*
Cc1ccc(S(=O)(=O)Nc2nc(C)c(C(=O)NNS(=O)(=O)c3ccccc3)s2)cc1,1.8,3.7%,nt,-11.8%,-8.7%,?
Nc1c(-c2ccccc2)n[nH]c1-c1ccccc1,2.2,1.0%,19.1%,1.9%,-4.8%,?
Nc1c(C(=O)O)ccc2c1C(=O)c1ccccc1C2=O,?,-1.5%,?,?,-0.8%,-13.4%
COc1ccccc1-c1nnc2n1N=C(c1ccc(O)c(O)c1)CS2,-0.6,-7.3%,?,-2.5%,-1.2%,11.2µM*
Oc1ccc(NCc2ccccc2OCc2ccccc2F)cc1,3.9,-0.1%,?,-12.8%,-3.7%,?
Nc1n[nH]c(-c2ccc(Br)cc2)c1Cl,0.7,?,nt,0.0%,?,12.6µM*
CN(C)S(=O)(=O)c1cc(NC(=O)CN2CCN(c3ccccc3)CC2)ccc1Cl,10.0,?,22.6%,-5.4%,-25.1%,-7.8%
O=c1c(=Nc2ccccc2O)c(=O)c2ccccc12,0.4,3.6%,9.9%,29.2%,3.9%,8.91µM*
CCOc1ccc2noc3c2c1C(=O)c1ccccc1-3,?,?,8.91µM*,?,-23.1%,-3.3%
CCOc1ccc(NC(=S)NNC(=O)c2ccc(Br)cc2)cc1,-1.5,-4.8%,?,-11.0%,1.4%,39.8µM*
Nc1cc(Cl)c(N)c(Cl)c1,nt,nt,nt,nt,-6.5%,nt
CC(=O)c1ccc(OC2C=CC(c3ccc(Cl)cc3)OC2CO)cc1 (stereo not given),1.8[11.7 µM],nt,5.5%[11.7 µM],nt,-3.1%[17.4 µM],nt
O=C(O)CCc1ncc(C(F)(F)F)cc1Cl,1.2,-1.1%,2.2%,4.7%,-11.2%,1.8%

# Compound activity from PubChem.
